Shown are actives, neighbours in structure and some others; about 2.7% of the full set was active somewhere.
PfGluPho inh = PfG6PD (Plasmodium falciparum) enzyme inhibition; PfGluPho enzyme, NADPH resazurin-diaphorase fluorescence; inhibition, % at 20 µM; hit rate 0.78% among 350,000;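 active means inhibition reaching at least a set limit at 20 µM in the primary screen, cut at about 59% in these data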
KLK7 zymogen act = proKLK7 (human) activation, primary screen; P49862; purified proKLK7, EDANS-DABCYL substrate fluorescence; 100% is mature enzyme control, 0% vehicle; activation, % at 7 µM; hit rate 0.9% among 370,000; AID 652039;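 active means activation above the mean of all tested compounds plus 3 SD, computed per campaign excluding outliers beyond control limits, cut at about 13% in these data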
FAS TE block = inhibitors of human fatty acid synthase thioesterase domain; P49327; recombinant FAS-TE, OMFH fluorogenic substrate, fluorescence endpoint; inhibition, % at 15 µM; hit rate 0.67% among 360,000;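 active means compounds whose normalised, plate-corrected inhibition of enzyme fluorescence in the single-dose primary screen is 50% or more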
Target sequence (P49327 whole entry, looked up, the tested form may be a part): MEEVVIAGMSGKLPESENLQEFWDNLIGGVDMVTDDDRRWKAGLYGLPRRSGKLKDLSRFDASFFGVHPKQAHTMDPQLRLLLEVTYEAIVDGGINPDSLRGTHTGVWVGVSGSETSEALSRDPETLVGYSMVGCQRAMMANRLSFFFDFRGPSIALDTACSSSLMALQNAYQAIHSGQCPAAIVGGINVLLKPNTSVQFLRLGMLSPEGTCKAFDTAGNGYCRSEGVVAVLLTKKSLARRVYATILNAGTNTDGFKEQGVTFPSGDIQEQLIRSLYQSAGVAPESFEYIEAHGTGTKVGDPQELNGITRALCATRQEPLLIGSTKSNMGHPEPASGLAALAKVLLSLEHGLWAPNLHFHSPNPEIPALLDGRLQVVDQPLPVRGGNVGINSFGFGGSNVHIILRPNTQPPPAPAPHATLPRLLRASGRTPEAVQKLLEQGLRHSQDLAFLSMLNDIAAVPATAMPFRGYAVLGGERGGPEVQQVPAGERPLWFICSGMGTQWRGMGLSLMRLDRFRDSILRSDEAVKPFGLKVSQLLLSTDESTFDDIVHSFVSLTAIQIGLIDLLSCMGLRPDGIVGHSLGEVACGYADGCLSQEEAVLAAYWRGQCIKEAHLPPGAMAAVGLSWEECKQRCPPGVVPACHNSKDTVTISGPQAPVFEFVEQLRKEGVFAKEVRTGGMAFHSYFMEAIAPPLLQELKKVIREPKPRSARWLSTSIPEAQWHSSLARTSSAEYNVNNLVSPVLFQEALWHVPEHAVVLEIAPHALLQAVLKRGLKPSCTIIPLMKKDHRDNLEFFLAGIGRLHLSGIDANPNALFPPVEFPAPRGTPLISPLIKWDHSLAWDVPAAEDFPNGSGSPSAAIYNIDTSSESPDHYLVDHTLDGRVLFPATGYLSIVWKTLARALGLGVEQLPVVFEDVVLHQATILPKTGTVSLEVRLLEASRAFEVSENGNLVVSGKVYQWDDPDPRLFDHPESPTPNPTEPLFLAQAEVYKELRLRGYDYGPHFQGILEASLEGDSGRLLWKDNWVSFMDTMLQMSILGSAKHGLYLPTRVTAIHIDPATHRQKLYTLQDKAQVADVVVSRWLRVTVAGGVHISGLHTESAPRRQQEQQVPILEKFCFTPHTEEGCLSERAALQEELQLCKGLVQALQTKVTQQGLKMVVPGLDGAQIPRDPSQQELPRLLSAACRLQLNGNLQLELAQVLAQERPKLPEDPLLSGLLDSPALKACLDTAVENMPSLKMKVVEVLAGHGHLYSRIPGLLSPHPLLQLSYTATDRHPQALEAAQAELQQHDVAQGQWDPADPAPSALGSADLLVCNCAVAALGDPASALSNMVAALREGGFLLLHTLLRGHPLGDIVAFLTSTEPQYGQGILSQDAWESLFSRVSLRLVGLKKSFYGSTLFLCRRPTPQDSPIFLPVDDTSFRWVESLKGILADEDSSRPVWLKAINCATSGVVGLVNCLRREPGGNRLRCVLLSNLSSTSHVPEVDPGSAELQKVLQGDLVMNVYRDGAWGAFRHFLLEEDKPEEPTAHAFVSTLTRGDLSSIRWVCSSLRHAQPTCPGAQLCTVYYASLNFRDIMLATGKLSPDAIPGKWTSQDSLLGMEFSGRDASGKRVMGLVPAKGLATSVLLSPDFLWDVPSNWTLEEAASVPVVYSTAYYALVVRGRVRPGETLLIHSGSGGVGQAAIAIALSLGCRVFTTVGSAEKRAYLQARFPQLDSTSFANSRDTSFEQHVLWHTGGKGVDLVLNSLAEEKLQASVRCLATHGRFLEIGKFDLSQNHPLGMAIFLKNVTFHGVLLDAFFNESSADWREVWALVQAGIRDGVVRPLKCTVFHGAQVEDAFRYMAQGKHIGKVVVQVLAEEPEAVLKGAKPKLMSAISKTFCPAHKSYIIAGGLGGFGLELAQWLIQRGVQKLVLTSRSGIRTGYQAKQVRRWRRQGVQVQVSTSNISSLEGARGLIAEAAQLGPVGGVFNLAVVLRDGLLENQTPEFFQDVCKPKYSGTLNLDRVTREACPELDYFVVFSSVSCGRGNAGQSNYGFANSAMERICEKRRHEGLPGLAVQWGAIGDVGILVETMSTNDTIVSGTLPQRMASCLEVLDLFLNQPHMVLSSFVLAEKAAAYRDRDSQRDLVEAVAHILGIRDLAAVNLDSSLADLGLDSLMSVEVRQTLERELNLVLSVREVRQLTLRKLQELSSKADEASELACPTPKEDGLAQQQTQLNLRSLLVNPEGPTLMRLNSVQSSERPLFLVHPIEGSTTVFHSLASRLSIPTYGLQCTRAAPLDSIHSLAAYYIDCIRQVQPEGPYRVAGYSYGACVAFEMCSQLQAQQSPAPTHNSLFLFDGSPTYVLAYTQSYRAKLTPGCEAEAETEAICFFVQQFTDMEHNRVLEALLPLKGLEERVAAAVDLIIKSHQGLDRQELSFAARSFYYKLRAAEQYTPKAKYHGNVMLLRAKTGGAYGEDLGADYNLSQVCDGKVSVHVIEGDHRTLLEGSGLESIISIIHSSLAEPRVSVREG
Neddyl block = blocks human cullin neddylation; P61081+Q13564; TR-FRET cullin neddylation, biochemical; calls only at 25 µM; hit rate 0.58% among 360,000; AID 651699; in the data active means inhibition above about 36%
KLK7 act conf = proKLK7 activation, confirmation | activation, % at 7 µM | purified proKLK7, EDANS-DABCYL substrate fluorescence; scaled: vehicle 0, mature enzyme 100 | shares compounds with KLK7 zymogen act | hit rate 68% among 3,200;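 active means activation, as change over the incubation, above the mean of all tested compounds plus 3 SD, cut at about 13% in these data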
EDANS-DABCYL int = counter-screen for kallikrein-7 activators: EDANS-DABCYL optical interference. shares compounds with KLK7 zymogen act. activation, % at 7 µM. AID 686952. hit rate 80% among 3,200. EDANS-DABCYL substrate fluorescence interference, no enzyme, 4 h; solvent 0%, active enzyme control 100%;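 active means activation above the all-compound mean plus 3 SD, ignoring values outside control-based bounds, cut at about 4.8% in these data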;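 further: value is the 4 h activation minus the activation read at time zero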
K7 EDANS ctr = optically interferes with EDANS-DABCYL fluorescence, kallikrein-7 activator counter-screen | shares compounds with KLK7 zymogen act | EDANS-DABCYL peptide fluorescence interference, no enzyme | EC50, µM | hit rate 20% among 250 | AID 720493;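 active means compounds that raise the fluorescence signal in this interference counterscreen, with EC50 at or below 10 µM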;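 further: intact quenched peptide substrate alone read at 355 nm excitation and 520 nm emission; signal is fluorescence gain from T0 to T4 after four hours at room temperature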
Each line names hits and unclear results; the compound was inactive in the other large screens (follow-up assays come after a bar, where shown); ! = not confirmed by another sample.

N#Cc1ccc(/C=C2\CC3(OC(=O)C4CCCCC4)CCCN2C3)cc1 (stereo unspecified)	none (no result: PfGluPho inh, FAS TE block, Neddyl block)
OC1CN=C2CCCc3c2n(c2ccc(Cl)cc32)C1 (stereo unspecified)	KLK7 zymogen act 17.2 (not shown: Neddyl block) | KLK7 act conf inactive | EDANS-DABCYL int inactive
COc1ccc(-c2cc(=O)c3ccc(O)cc3o2)cc1OC	KLK7 zymogen act 121 (not shown: PfGluPho inh, Neddyl block) | KLK7 act conf 42 | EDANS-DABCYL int 46
CCOC(=O)c1cc2c(=O)n3cccc(C)c3nc2n(CC2CCCO2)c1=NC(C)=O (stereo unspecified)	KLK7 zymogen act 15.0! (not shown: Neddyl block) | KLK7 act conf inactive | EDANS-DABCYL int 7.0
COC(=O)c1cc2c(-c3ccccc3)c(C)c3ccccn3c-2c1C(=O)OC	none
COc1ccc(CNc2ncnc3c2[nH]c2ccccc23)cc1	none
CC(=O)OC12CCCN(C1)/C(=C/c1cccnc1)C2 (stereo unspecified)	none (no result: PfGluPho inh, FAS TE block, Neddyl block)
C=C(C)Cn1c2ccc(NC(=O)NCc3ccccc3)cc2c(=O)n1C	KLK7 zymogen act 28 (not shown: PfGluPho inh, Neddyl block) | KLK7 act conf 32 | EDANS-DABCYL int 26 | K7 EDANS ctr inactive
CCCC[C@H]1C2CC(OC(=O)Nc3cccc(Br)c3)C(C2)[C@H]2CCCCN21 (stereo partly specified)	none (no result: PfGluPho inh, FAS TE block, Neddyl block)
O=C(N/N=C/c1cc2c(cc1Br)OCO2)c1c[nH]c2ccccc12	KLK7 zymogen act 14.8 | KLK7 act conf inactive | EDANS-DABCYL int inactive
COC(=O)CSc1nc2nc(-c3cccs3)cc(C(F)(F)F)c2c(=O)[nH]1	none
COc1cc2cncc(Cc3ccccc3)c2cc1O	KLK7 zymogen act 22 (not shown: Neddyl block) | KLK7 act conf 17 | EDANS-DABCYL int 21
C/C(=N/NC(=O)CSc1nnc(-c2ccccc2)n1-c1ccc(Cl)cc1)c1cccc(O)c1	none (no result: PfGluPho inh, FAS TE block, Neddyl block)
CCn1c(N)c(C(=O)NCc2cccnc2)sc1=S	none
COCCCNC(=O)c1cc2cc3cc(OC)ccc3nc2o1	KLK7 zymogen act 23 (not shown: Neddyl block) | KLK7 act conf 23 | EDANS-DABCYL int 29
Oc1ccc2ccccc2c1CN1CCOCC1	none
Cc1ccc(S(=O)(=O)C(C#N)c2nc3ccccc3nc2N2CC(C)OC(C)C2)cc1C (stereo unspecified)	none (not shown: Neddyl block)
CCOP(=O)(OCC)C(NC(=O)c1cccs1)C(F)(F)F (stereo unspecified)	KLK7 zymogen act 167 | KLK7 act conf 241 | EDANS-DABCYL int 247
C=CCNC(=O)c1cc2cc(Cl)ccc2nc1N	KLK7 zymogen act 18 (not shown: PfGluPho inh, Neddyl block) | KLK7 act conf 16 | EDANS-DABCYL int 14
CN(C)S(=O)(=O)c1cccc(NC(=O)c2ccccc2SCC(=O)N2CCCC2)c1	none
Cc1cccn2c(=O)c3cc(C(=O)N4CCN(C(=O)c5ccco5)CC4)n(C)c3nc12	KLK7 zymogen act 20 (not shown: Neddyl block) | KLK7 act conf 23 | EDANS-DABCYL int 35
O=C1c2cccc3c([N+](=O)[O-])ccc(c23)C(=O)N1c1ccccn1	none
CN(C(=O)c1cc2c(=O)n3ccccc3nc2n1C)C1CCCCC1	KLK7 zymogen act 69 (not shown: Neddyl block) | KLK7 act conf 74 | EDANS-DABCYL int 81
Cc1cccc(CNC(=S)OC2CCC23CCC(c2ccccc2)CC3)c1 (stereo unspecified)	none (no result: PfGluPho inh, FAS TE block, Neddyl block)
OCCCc1nc2n(n1)C(c1ccccc1)C=C(c1ccc(F)cc1)N2 (stereo unspecified)	KLK7 zymogen act 23 (not shown: Neddyl block) | KLK7 act conf 38 | EDANS-DABCYL int 74
CN1C(=O)c2cccc3c(S(=O)(=O)NCc4ccco4)ccc1c23	KLK7 zymogen act 21 (not shown: Neddyl block) | KLK7 act conf 14 | EDANS-DABCYL int 14
CC1CCCN(CCCNC(=O)c2cc3c(s2)-c2ccccc2OC3)C1 (stereo unspecified)	KLK7 zymogen act 43 | KLK7 act conf 63 | EDANS-DABCYL int 78
C=CC[C@@H]1NN2C(=O)[C@@H](CCc3ccccc3)[C@@H]3c4ccccc4C=NN3[C@@H]2c2ccccc21	none (no result: PfGluPho inh, FAS TE block, Neddyl block)
CC1(C)CC(=O)c2cc(OCC(=O)NCCCN3CCN(c4ccc(F)cc4)CC3)ccc2O1	KLK7 zymogen act 17 (not shown: Neddyl block) | KLK7 act conf inactive | EDANS-DABCYL int inactive
Nc1nc2ccc(Cl)cc2cc1C(=O)NCCCN1CCOCC1	KLK7 zymogen act 19 (not shown: PfGluPho inh, FAS TE block, Neddyl block) | KLK7 act conf 15 | EDANS-DABCYL int 12 | K7 EDANS ctr inactive
